# Experimental data: publication PMC4336329 (PLoS ONE, 2015)
# About 14,000 (4.5%) of roughly 310,000 compounds showed an effect of 50% or more. Effects have a minus sign here. This is one part of a sample in which strong results are shown more often than they occur.
# Biological target: human ether-à-go-go-related gene (hERG) potassium channel (human, UniProt Q12809)
# Test: primary screen, population patch clamp on CHO cells stably expressing hERG; higher = less effect of the substance
# 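Note: peak tail current of the secondary pulse compared with the same well before compound.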
# Chain of human ether-à-go-go-related gene (hERG) potassium channel (Q12809 whole entry, looked up): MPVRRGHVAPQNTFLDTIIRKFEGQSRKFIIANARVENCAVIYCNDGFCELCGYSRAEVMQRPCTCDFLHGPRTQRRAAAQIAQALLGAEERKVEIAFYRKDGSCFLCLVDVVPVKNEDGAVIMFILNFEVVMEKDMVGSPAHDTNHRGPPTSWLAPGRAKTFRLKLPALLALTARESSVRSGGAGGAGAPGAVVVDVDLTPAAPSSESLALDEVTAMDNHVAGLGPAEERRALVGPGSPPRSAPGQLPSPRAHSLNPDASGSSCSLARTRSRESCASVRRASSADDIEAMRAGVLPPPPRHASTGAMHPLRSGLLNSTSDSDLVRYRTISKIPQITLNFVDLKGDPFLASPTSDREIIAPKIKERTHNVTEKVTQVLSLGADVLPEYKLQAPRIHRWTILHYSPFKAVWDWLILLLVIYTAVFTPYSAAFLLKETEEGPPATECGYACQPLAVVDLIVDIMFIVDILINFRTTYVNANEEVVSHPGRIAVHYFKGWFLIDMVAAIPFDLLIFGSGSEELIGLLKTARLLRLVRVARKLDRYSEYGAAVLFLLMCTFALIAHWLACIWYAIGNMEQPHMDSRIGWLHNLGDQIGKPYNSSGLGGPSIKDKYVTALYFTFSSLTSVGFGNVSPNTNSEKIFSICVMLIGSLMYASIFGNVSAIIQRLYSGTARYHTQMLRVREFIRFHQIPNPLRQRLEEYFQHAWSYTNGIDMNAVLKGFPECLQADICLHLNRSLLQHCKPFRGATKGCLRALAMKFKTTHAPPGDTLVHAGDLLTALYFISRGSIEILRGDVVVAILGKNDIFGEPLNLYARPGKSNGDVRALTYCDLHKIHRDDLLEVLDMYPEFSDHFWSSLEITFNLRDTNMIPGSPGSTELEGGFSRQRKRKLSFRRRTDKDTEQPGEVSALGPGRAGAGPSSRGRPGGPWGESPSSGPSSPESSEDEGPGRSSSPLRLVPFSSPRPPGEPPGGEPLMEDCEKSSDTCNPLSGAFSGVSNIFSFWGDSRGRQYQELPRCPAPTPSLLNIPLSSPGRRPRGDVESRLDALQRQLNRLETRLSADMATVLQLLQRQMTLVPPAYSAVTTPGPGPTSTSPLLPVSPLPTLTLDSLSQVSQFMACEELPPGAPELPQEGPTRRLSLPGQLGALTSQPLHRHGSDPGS
row,SMILES,"hERG current change (%, negative = inhibition) at 10uM [%]"
1,CCOc1cc(/C=C2/N=C(c3ccc4c(c3)OCO4)OC2=O)ccc1OC(C)=O,9.87
2,COc1ccc(NC(=O)c2sc3nc(C)nc(N4CCN(c5ccccn5)CC4)c3c2C)cc1Cl,-3.04
3,COc1cc(CN2CCC(N3CCC(C(=O)N4CCCC4)CC3)CC2)cc2c1OCO2,-17.6
4,O=C(Nc1cccnc1)Nc1cc(Cl)cc(Cl)c1,6.81
5,CCOP(=S)(OCC)C(O)CCCCCn1c(=O)c(F)cn(C2CCCO2)c1=O (stereo not drawn),-2.13
6,COc1cccc(CN2CCC(C(=O)N3CCC(C)CC3)CC2)c1.O=C(O)C(=O)O,-11
7,C[C@@H](C(=O)Nc1ccc2ccccc2c1)[C@H]1C[C@]1(C)[C@H](NC(=O)c1cnccn1)c1ccccc1,-4.43
8,O=C(N/C(=C/c1ccco1)C(=O)N1CCCCCC1)c1ccccc1,13.2
9,CCOc1ccccc1CN1CCN(S(=O)(=O)CC)CC1.O=C(O)C(=O)O,10.7
10,O=c1c(Cc2c(F)cccc2Cl)c(O)ccn1Cc1ccc(F)cc1,-0.211
11,CCCCCCCN1CCN=C1N(C)C,-67.7
12,COc1ccc2nc(C)cc(N/N=C/c3ccccc3)c2c1,-17.1
13,Cl.O=C(CSc1nc2ccccc2[nH]1)N1CCN(C(=O)c2ccco2)CC1,-23.4
14,CCOC(=O)NC(c1ccc(C(C)C)cc1)C(Cl)(Cl)Cl (stereo not drawn),1.44
15,CCN(CC)Cc1ccccc1CNC(=O)c1cccc(S(=O)(=O)Nc2ccc3c(c2)OCO3)c1,-71.3
16,O=C(CSc1nc(=O)n(CCN2CCOCC2)c2c1CCC2)Nc1ccc(OC(F)(F)F)cc1,-71.8
17,COc1ccc(C(=O)N/C(=C/c2ccc(Cl)cc2)C(=O)NCc2ccncc2)cc1,-65.4
18,CS(=O)(=O)Nc1ccc(C2=NN(S(=O)(=O)c3ccc(F)cc3)C(c3ccco3)C2)cc1 (stereo not drawn),-70.2
19,COc1ccc(/C=C/C(=O)NCC(=O)N2CCC(N(C)CCN3CCOCC3)CC2)cc1OC,14.7
20,CC1CN(CC(O)COc2ccc(C#N)cc2)CCN1CC(O)COc1ccc(C#N)cc1 (stereo not drawn),-77.2
21,CCOC(=O)/C(=C/C=C1\Sc2ccccc2N1CC)C(C)=O,4.94
22,Cc1nc(SCC(=O)NC2CCCCC2C)c(C#N)c(C)c1C (stereo not drawn),-7.03
23,NC(=O)CNC(=O)C1CCN(S(=O)(=O)c2ccc(-n3cnnn3)cc2)CC1,-41.4

row,SMILES,"hERG current change (%, negative = inhibition) at 10uM [%]"
1,COCCNC(=S)Nc1ccc2nc(N3CCN(C)CC3)cc(C)c2c1,8.03
2,COc1ccc(C(=O)C2CCCN(Cc3ccc(NC(C)=O)cc3)C2)cc1OC (stereo not drawn),-21.1
3,O=C(NCC1CCN(C(=O)c2ccc([N+](=O)[O-])cc2)CC1)C(=O)Nc1ccccc1,-36.8
4,COc1cc(OC)cc(C(=O)N2CCC(N3CCCCCC3)CC2)c1,-5.77
5,CCc1nccn1CCC(=O)N1CCCC(N2CCN(c3cccc(Cl)c3)CC2)C1 (stereo not drawn),-36.1
6,CC(=O)Nc1ccc(NC(=O)CSc2nnc(-c3cccnc3)o2)cc1,7.42
7,Cc1ccc(S(=O)(=O)NCC(=O)N(CC2CCCO2)C(C(=O)NC2CCCCC2)C(C)C)cc1 (stereo not drawn),-52.7
8,O=C(CSc1ccsc1[N+](=O)[O-])N1CCN(c2ccc(Cl)cc2)CC1,10
9,O=C(C1=C(O)C(=O)N(CC2CCCO2)C1c1ccc(Cl)cc1)c1ccco1 (stereo not drawn),12.3
10,Cc1ccc(OCc2cc(C(=O)NC(C)Cc3cccnc3)no2)cc1C (stereo not drawn),-91
11,Cn1cc(C(c2ccccn2)c2cn(C)c3ccccc23)c2ccccc21,8.3
12,CC1CC(C)CN(C(=O)c2ccc3nc[nH]c3c2)C1 (stereo not drawn),4.05
13,COCCNCCCOc1ccc(C(C)(C)c2ccccc2)cc1.O=C(O)C(=O)O,-29.3
14,Cc1ccc(N(CC(=O)NC2CCCCC2)C(=O)CCC(=O)Nc2nccs2)cc1,-4.93
15,Cc1cc(C)c2c(Cn3ccnc3)cc(=O)oc2c1,1.13
16,O=C(C1=C[C@@H](c2ccc(Br)cc2)C[C@@H](OCc2ccc(CO)cc2)O1)N1CCN(Cc2ccc3c(c2)OCO3)CC1,-9.55
17,O=C(NC1CC1)c1ccc(CS(=O)(=O)c2c(Cl)cccc2Cl)o1,-5.87
18,Fc1ccccc1CNc1ccc(Cl)cc1,-8.14
19,CCN(C(=O)c1ccco1)c1nc(-c2ccc(OC)cc2)cs1,8.13
20,Cc1cccc(CCNC(=O)C2CCC(=O)N(Cc3ccc(Cl)cc3)C2)n1 (stereo not drawn),5.05
21,Cc1nc2cc(NC(=O)N3CCCC3)ccc2n1C,-1.21
22,COc1cc([N+](=O)[O-])ccc1NC(=O)Nc1ccc2c(c1)OCCO2,25.3
